# Assay results: PubChem BioAssay (Tox21)
# Records with an inconclusive call do not appear. Activity calls are given as the source filed them. Calls come from the whole dose curve; as a rule, active = well fitted inhibition curve with a large enough effect in the signal ratio in the repeat runs (not every such curve was filed as active); inconclusive = weak or mixed curves, or effect the other way; inactive = no such curve, though single readings can be large or run the other way; the % refers to the signal ratio.
# Target: Vitamin D3 receptor (Homo sapiens) (UniProt P11473)
# Assay: qHTS assay to identify small molecule antagonists of the vitamin D receptor (VDR) signaling pathway (AID 743223)
# Details: VDR-UAS-bla HEK293T, beta-lactamase FRET ratio, 16 h; series mostly up to 61 µM
# Text: U.S. Tox21 Program National Center for Advancing Translational Sciences [NCATS] NIH Chemical Genomics Center [NCGC] U.S. Environmental Protection Agency [EPA] National Institutes of Environmental Health Sciences [NIEHS] National Toxicology Program [NTP] U.S. Food and Drug Administration [FDA] Tox21 Assay Overview: The vitamin D receptor (VDR), a member of nuclear hormone receptor superfamily, plays a critical role in calcium homeostasis and bone metabolism. It is also involved in cell differentiation and growth, and thrombogenicity.
# Tox21 Assay Protocol Summary: VDR-bla cells were dispensed at 2,000 cells/5 uL of assay medium per well into black wall/clear-bottom 1536-well plates using a Multidrop Combi (Thermo Fisher Scientific, Waltham, MA) dispenser. After the assay plates were incubated at a 37C and 5% CO2 for 4 h, 23 nL of compounds dissolved in DMSO, positive controls or DMSO only was transferred to the assay plate by a Pintool station (Kalypsys, San Diego, CA), followed by addition of 1 uL of 1alpha, 25-Dihydroxy Vitamin D3 (3 nM, final concentration in the wells) using a Bioraptr Flying Reagent Dispenser (FRD) workstation (Beckman Coulter, Indianapolis, IN). The plates were incubated at 37C and 5% CO2 for 16 h, and then 1 uL of LiveBLAzerTM B/G FRET substrate was added using a Bioraptr FRD. The plates were incubated at room temperature for 2 h and fluorescence intensity was measured by an Envision plate reader (PerkinElmer, Shelton, CT).
# Chain of Vitamin D3 receptor (Homo sapiens) (P11473 whole entry, looked up): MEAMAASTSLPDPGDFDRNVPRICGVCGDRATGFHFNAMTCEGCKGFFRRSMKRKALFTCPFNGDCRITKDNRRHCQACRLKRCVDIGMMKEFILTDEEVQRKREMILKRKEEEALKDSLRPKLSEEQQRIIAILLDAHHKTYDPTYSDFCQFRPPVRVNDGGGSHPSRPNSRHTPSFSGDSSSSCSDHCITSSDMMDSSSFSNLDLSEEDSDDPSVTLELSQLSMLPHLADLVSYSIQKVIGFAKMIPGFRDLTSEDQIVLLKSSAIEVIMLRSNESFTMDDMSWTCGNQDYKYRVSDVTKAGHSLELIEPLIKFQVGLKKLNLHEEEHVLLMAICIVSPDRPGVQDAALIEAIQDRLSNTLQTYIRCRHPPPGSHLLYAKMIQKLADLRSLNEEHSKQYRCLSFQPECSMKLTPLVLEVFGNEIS
row,Structure (SMILES),outcome
1,Cc1ccc(S(=O)(=O)N=C=O)cc1,inactive
2,Cc1ccc(C(C)C)c(O)c1,inactive
3,CC1(C)OC[C@@H]2O[C@@]3(C(=O)O)OC(C)(C)O[C@H]3[C@@H]2O1,inactive
4,Brc1ccc(Br)c(Br)c1,inactive
5,COc1ccc(C)cc1N,inactive
6,C=CC(C)CCCC(C)(C)O (stereo not given),inactive
7,C=C(C)C(=O)OCC(C)C,inactive
8,CC(=O)c1ccc(O)cc1,inactive
9,CCCCCCCO,inactive
10,O=C(O)c1ccc(S(=O)(=O)N(Cl)Cl)cc1,inactive
11,c1ccc(Oc2ccccc2)cc1,inactive
12,CCOC(=O)c1ccc(N)cc1,inactive
13,C[Si]1(C)O[Si](C)(C)O[Si](C)(C)O[Si](C)(C)O1,inactive
14,COc1cc(OC)c(C(=O)CCCN2CCCC2)c(OC)c1,inactive
15,COC(=O)CCCC(=O)OC,inactive
16,Clc1ccccn1,inactive
17,CCOCCOCCOCCO,inactive
18,OC1C(O)C(O)C(O)C(O)C1O (stereo not given),inactive
19,COC(=O)c1cccnc1,inactive
20,CC(=O)OCCOC(C)=O,inactive

row,Structure (SMILES),outcome
1,O=S(=O)(O)c1ccc(N=Nc2c(O)ccc3cc(S(=O)(=O)O)ccc23)cc1,inactive
2,O=c1[nH]cnc2[nH]ncc12,inactive
3,O=C(O)/C=C/C(=O)O,inactive
4,COc1ccc(CCC(C)=O)cc1,inactive
5,CC(C)CCCCCCCOC(=O)CCCCC(=O)OCCCCCCCC(C)C,inactive
6,O=C1CCCC1,inactive
7,CC(=O)OCc1ccco1,inactive
8,C=C(C)[C@H]1CC=C(C)C(=O)C1,inactive
9,CN(C)c1ccc(Cc2ccc(N(C)C)cc2)cc1,inactive
10,CC(CCl)OP(=O)(OC(C)CCl)OC(C)CCl (stereo not given),inactive
11,NCCNCCN,inactive
12,Nc1ccc(Cl)c(N)c1,inactive
13,CN(C)CCOC(=O)COc1ccc(Cl)cc1,inactive
14,C=C(C)CNCC,inactive
15,CNC(=S)N(C)C,inactive
16,CC(C)(C#N)c1cc(Cn2cncn2)cc(C(C)(C)C#N)c1,inactive
17,CCCOC(=O)c1ccccc1,inactive
18,NCCCCCCN,inactive
19,N#Cc1ccccc1,inactive
20,CC(C)(C)c1cc(Cc2cc(C(C)(C)C)c(O)c(C(C)(C)C)c2)cc(C(C)(C)C)c1O,inactive
